Over roughly 68,000 sequences, “fluorescence intensity (a.u.)” has its median near 9,100; the highest 2% begin near 16,000. The entries come from a sample that favours the highest values as a whole.

The target in the assay is OsWRKY34 (Oryza sativa, UniProt Q0JBA9 1-250). Kind of assay: protein-binding microarray (RPBM); PBS, 2% BSA, 51.3 ng/ul salmon testes DNA, 50 uM zinc acetate, 200 nM TF, 25 C, 1 h; high values mean tight binding. The conditions noted are these: protein: recombinant; tags: N-terminal polyhistidine and DsRed monomer fusion (pET32a); label: CyDye5-dUTP incorporated in the synthesized complementary strand; 3' TTTTT single-stranded linker to array surface; dsDNA, one strand shown. Put shortly: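 Using Ni–NTA, transcription factors fused N-terminally to polyhistidine and DsRed were purified after expression in E. coli BL21-CodonPlus. These were incubated at 200 nM with a blocked, double-stranded custom Agilent array for 1 h at 25 °C in a buffer containing 50 µM zinc acetate, and the array was washed. The binding signal is per-feature fluorescence intensity (arbitrary units) on an Axon 4000B scanner.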
Chain of OsWRKY34 (Q0JBA9 entry or part of it): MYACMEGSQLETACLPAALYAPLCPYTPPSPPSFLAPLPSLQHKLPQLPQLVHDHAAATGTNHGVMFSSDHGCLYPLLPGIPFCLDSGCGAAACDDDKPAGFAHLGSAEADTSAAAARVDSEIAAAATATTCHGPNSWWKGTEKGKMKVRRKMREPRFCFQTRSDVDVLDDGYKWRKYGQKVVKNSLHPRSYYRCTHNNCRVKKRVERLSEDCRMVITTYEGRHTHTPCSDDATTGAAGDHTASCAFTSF
With “CACACTATAGCTAGTACTAGTACTAGTACTACTTAAACTACGGAGTCACCTAGTGCAG”, the binding signal is 8120 fluorescence intensity (a.u.).

As to “ACTTTTTCCGAACCAAAATGGACTTCTTCCTTACGGTTACCGGAGTCACCTAGTGCAG”, the binding signal was 8390 fluorescence intensity (a.u.).

With “CTGGGTGGGGAATTGGTTTAGTGAAGGATTAGTTGCTGATCGGAGTCACCTAGTGCAG”, the binding signal was 9770 fluorescence intensity (a.u.).

With “TAGTTGTTGTTGTTGTTATTTGTTAATTGGGCCTTGTTCACGGAGTCACCTAGTGCAG”, the binding signal was 12300 fluorescence intensity (a.u.).

For “TCTTTTTTTTTTTCATTATTGTTTGAATATTGATTTCACACGGAGTCACCTAGTGCAG”, the binding signal was 8780 fluorescence intensity (a.u.).

Regarding “TGCGTTGACTTTATCTTCAAATTAATTATGTGCTAATAGGCGGAGTCACCTAGTGCAG”, the binding signal was 22300 fluorescence intensity (a.u.).

Take “GTGTGGCGGACATGTGGGCCCATGATTTTTATTATTTTTCCGGAGTCACCTAGTGCAG”: the binding signal was 9790 fluorescence intensity (a.u.).

As for “CTGTGGTGGTGTGCATACGGGTTGGGGTGGAGGGCTGCTCCGGAGTCACCTAGTGCAG”, the binding signal is 17900 fluorescence intensity (a.u.).

On to “ATATCATGTTTATTATCTTGTTATTTTGGATTAAAATATGCGGAGTCACCTAGTGCAG”, for which the binding signal was 9720 fluorescence intensity (a.u.).

On to “GGGCTAGTGTTTTTATGGTGTGGTTGGGGATTCAGCTTGCCGGAGTCACCTAGTGCAG”, for which the binding signal was 11600 fluorescence intensity (a.u.).

In the case of “GCGTTACATACATCCTTATTATGTTGTTCATGTTTATAAACGGAGTCACCTAGTGCAG”, the binding signal was 8240 fluorescence intensity (a.u.).

With “TTTTGGGGATAGATTTGCGCTTTTGGTGGGTGGGTTTGGGCGGAGTCACCTAGTGCAG”, the binding signal was 14200 fluorescence intensity (a.u.).

As to “ACTCCTCTGCATGCTTTTTTTTTCCCTTCAGTTTCAGTTGCGGAGTCACCTAGTGCAG”, the binding signal was 11200 fluorescence intensity (a.u.).

As for “ACCGAATCCGAATCCCGCGTTTCTTTGTTGCGCGCGCGACCGGAGTCACCTAGTGCAG”, the binding signal is 10100 fluorescence intensity (a.u.).

Consider “CTTTGCGTCTCCTCCCCTTTCTAATCCACTTTTTATTTTTCGGAGTCACCTAGTGCAG”, for which the binding signal was 9730 fluorescence intensity (a.u.).

In the case of “GCCGGTCTCCTCCCCGCCACCGCCGCCGCCGCCGCCAATGCGGAGTCACCTAGTGCAG”, the binding signal is 8650 fluorescence intensity (a.u.).

As to “TCGCGACCTCTCATCTATCGATCTTTGCATACATATATATCGGAGTCACCTAGTGCAG”, the binding signal was 17800 fluorescence intensity (a.u.).

As to “TGAGAAGCACCGCTCTCTCCTGCACCCGTCTCACGTGCACCGGAGTCACCTAGTGCAG”, the binding signal was 8300 fluorescence intensity (a.u.).

For the sequence “TGAGTCTTCACAATCCCATGTCACATGATCATGTGATCTTCGGAGTCACCTAGTGCAG”, the binding signal is 9860 fluorescence intensity (a.u.).

Turning to “TTTACAATGGTATCTATGTGTTGTTTTTGTGTGTGTGTGTCGGAGTCACCTAGTGCAG”, the binding signal is 10100 fluorescence intensity (a.u.).

For the sequence “CAATGGCTTACGACGAGACGACTCACCTTTGAATTCCACGCGGAGTCACCTAGTGCAG”, the binding signal is 9460 fluorescence intensity (a.u.).

On to “TATATATATATATATATATATATATATATATATATATATCCGGAGTCACCTAGTGCAG”, for which the binding signal was 8650 fluorescence intensity (a.u.).

As to “TGTGGCGGGGAGGGAGGGAGGGAGAAGGGGCGGCGTGTTGCGGAGTCACCTAGTGCAG”, the binding signal is 16600 fluorescence intensity (a.u.).

With “TTACAACAAAACTAAGTAGGGGTGGGTATTTGCAACAAAACGGAGTCACCTAGTGCAG”, the binding signal is 17600 fluorescence intensity (a.u.).

For the sequence “CTCCCTCTGTTTCAAAATATTTGACACTGTTGACTTTTTACGGAGTCACCTAGTGCAG”, the binding signal is 11000 fluorescence intensity (a.u.).

“GGACATTTGGAACTGATTACTCCTACTACTCTAGTGAAAACGGAGTCACCTAGTGCAG”: the binding signal was 8400 fluorescence intensity (a.u.).

Regarding “AACTTCTTGCATGTGCCTTTTTTATCATCTGCATATATTTCGGAGTCACCTAGTGCAG”, the binding signal is 10300 fluorescence intensity (a.u.).

“TCGGTTGGTTGGGAATTTCCATGACTATTTTCACCTATAACGGAGTCACCTAGTGCAG”: the binding signal is 8650 fluorescence intensity (a.u.).

On to “CGTACTATAATTTTGTCATTCCTGTTGAAATTTTATAATTCGGAGTCACCTAGTGCAG”, for which the binding signal was 9340 fluorescence intensity (a.u.).

Regarding “ATTGTTTTTATAGGGGAGGGGAGGCGGGATCGAGCCCGGGCGGAGTCACCTAGTGCAG”, the binding signal was 15100 fluorescence intensity (a.u.).

With “GAGATGGGGAGGGAGGCCGGCCGGGAGAGGGAGAGAGAGGCGGAGTCACCTAGTGCAG”, the binding signal was 8890 fluorescence intensity (a.u.).

In the case of “TGGCCGGAGAGGGGAGATGGGGAGATGGGGAGAGGGGAGGCGGAGTCACCTAGTGCAG”, the binding signal is 9420 fluorescence intensity (a.u.).

“TTTTTACAACCCTGCGATTCAGATAGACCTTACCATTTTTCGGAGTCACCTAGTGCAG”: the binding signal is 8940 fluorescence intensity (a.u.).

As to “CTAATCCTCCTGCTCCATCTCGATCCACATAACGATCCACCGGAGTCACCTAGTGCAG”, the binding signal was 8470 fluorescence intensity (a.u.).

Turning to “GATCCTCTGTTTTATCTACGCGTTCCTATCAAATTCCTTTCGGAGTCACCTAGTGCAG”, the binding signal was 16800 fluorescence intensity (a.u.).

As for “CTTAACGGCCCATTTATCTTGTCTCTCTGGCCCACCTGCACGGAGTCACCTAGTGCAG”, the binding signal was 12300 fluorescence intensity (a.u.).

Take “CCTCCGTTTCTATATATTTAATATTGTTGACTTTTTAGCACGGAGTCACCTAGTGCAG”: the binding signal is 12000 fluorescence intensity (a.u.).

In the case of “GCCTCTGCCCATCGCATCGATCCCCGCCGTCCCTCCACCCCGGAGTCACCTAGTGCAG”, the binding signal is 11000 fluorescence intensity (a.u.).

Regarding “CTCTCTCTGCTCGAGCCCGAGTAGCCCTCGTCGTCATTCTCGGAGTCACCTAGTGCAG”, the binding signal was 8950 fluorescence intensity (a.u.).

For “GCGCTGTCAGTGTGTGGGTGGTAGTATATTTTTTTCTTTTCGGAGTCACCTAGTGCAG”, the binding signal is 12500 fluorescence intensity (a.u.).

“TGGAGGAGGGGAGGCCGGGGATTGTTTTTATAGGGGAGGGCGGAGTCACCTAGTGCAG”: the binding signal is 30500 fluorescence intensity (a.u.).

“ATAGCACCTCGAAACACCAAACTATTGCTATTAACATTTTCGGAGTCACCTAGTGCAG”: the binding signal is 9650 fluorescence intensity (a.u.).

Take “TTCCTCTACATTCTACGTCCGGTTGGATTTTGCATGCGATCGGAGTCACCTAGTGCAG”: the binding signal was 8640 fluorescence intensity (a.u.).

The record behind these values is PMC7819943, “Rice protein-binding microarrays: a tool to detect cis-acting elements near promoter regions in rice”.
